Measured values taken from PubChem BioAssay (NCATS).
“And” between values parts separate entries of the source, which are not always exact repeats. Identical values can stand only once. Inconclusive results are not listed. The source made the active and inactive calls. Calls come from the whole dose curve; as a rule, active = well fitted inhibition curve with a large enough effect; inconclusive = small, poorly fitted or top-dose-only effect; inactive = flat fitted curve, though single readings scatter. *1 amine or outer side, *2 acyl side, *3 side chain or, on linkers, in order; H or OH if unused. Where a SMILES comes first, the peptide text is derived from it. Bridges are numbered along the chain shown (N, C = ends). X6 = O=C(CCC[*:2])[*:1]

System: CRL-7250
Test: Cytotoxic Profiling of Annotated Libraries Using Quantitative High-Throughput Screening (AID 1296008); note: nearly all actives have a fitted effect of over 60% in size
Conditions: Five cell lines viability, CellTiter-Glo ATP luminescence, 48-72 h; max response: active compounds read low
Method in brief: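 Cells exposed to compounds for 48 or 72 hr at 37 degrees Celsius. Viability read as ATP-coupled luminescence with CellTiter-Glo after 10 min at room temperature.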
% is set by controls: 0 for no effect and ±100 for the full control effect; potency is the fitted concentration of half-maximal effect.

Row | SMILES | max response | outcome | Potency
1 | CC(/C=C/C1(O)C(C)CC(O)CC1(C)C)OC1OC(CO)C(O)C(O)C1O (stereo not given) | 1.42% (inactive) | – | –
2 | c1ccc(C(OC2CCN(CCCc3nn[nH]n3)CC2)c2ccccc2)cc1 | – | inactive | –
3 | CC(CCC1(O)OC2CC3C4CCC5CC(O[C@@H]6O[C@H](CO)[C@@H](O)[C@H](O)[C@H]6O[C@@H]6OC[C@@H](O)[C@H](O)[C@H]6O)C(O)CC5(C)C4CCC3(C)C2C1C)CO[C@@H]1O[C@H](CO)[C@@H](O)[C@H](O)[C@H]1O (stereo not given in full) | -0.157% (inactive) | – | –
4 | COc1cc(C2Oc3c(OC)cc(/C=C/C(=O)OC[C@H]4O[C@@H](OC(C)(C)C(=O)O)[C@H](O)[C@@H](O)[C@@H]4O)cc3C2CO)ccc1O (stereo not given in full) | – | inactive | –
5 | CN1C(=O)N[C@@H](Cc2c[nH]c3c(Cl)cccc23)C1=O | -3.21% (inactive) | – | –
6 | CC1(C)C(O)CCC2(C)C1C(O)C=C1COC(=O)C12O (stereo not given) | 2.08% (inactive) | – | –
7 | COC(=O)C[C@@H]1C(C(=O)O)=CO[C@@H](O[C@@H]2O[C@H](CO)[C@@H](O)[C@H](O)[C@H]2O)/C1=C\COC(=O)/C=C\c1ccccc1 | -11.7% (inactive) | – | –
8 | COc1cc(O[C@@H]2O[C@H](CO)[C@@H](O)[C@H](O)[C@H]2O)c(CCC(=O)OC[C@H]2O[C@@H](Oc3cc(OC)c(C4OC(=O)C(C)(O)C4O)cc3CCC(=O)O)[C@H](O)[C@@H](O)[C@@H]2O)cc1C1OC(=O)C(C)(O)C1O (stereo not given in full) | 1.01% (inactive) | – | –
9 | COC1=CC(=O)O[C@@H](CCc2ccccc2)[C@@H]1O | -14.6% (inactive) | – | –
10 | C#Cc1cnc2[nH]c(=O)n(C(CC)CC)c2n1 | – | inactive | –
11 | COCC(=O)N1CCc2cc(-c3csc(NC(=O)c4cc(OC)cc(OC)c4)n3)ccc21 | – | inactive | –
12 | CC(C)(OC1OC(CO)C(O)C(O)C1O)C1CCC(O)(CO)C2CC(O)C(C)(O)C2C1 (stereo not given) | -5.53% (inactive) | – | –
13 | COc1ccc(C(OC2OC(CO)C(O)C(O)C2O)C(C)O)cc1 (stereo not given) | -9.11% (inactive) | – | –
14 | O=C(/C=C/c1ccc(O)cc1)OCC1=C[C@@H](O)[C@@H]2C=CO[C@@H](O[C@@H]3O[C@H](CO)[C@@H](O)[C@H](O)[C@H]3O)[C@H]12 | -2.56% (inactive) | – | –
15 | C[C@@H]1O[C@@H](O[C@H]2[C@H](OC(=O)[C@]34CCC(C)(C)C[C@H]3C3=CCC5[C@@]6(C)C[C@H](O)[C@H](O[C@@H]7O[C@H](CO[C@@H]8OC[C@H](O)[C@H](O)[C@H]8O)[C@@H](O)[C@H](O)[C@H]7O)C(C)(C)C6CC[C@@]5(C)[C@]3(C)C[C@H]4O)OC[C@@H](O)[C@@H]2O)[C@H](O)[C@H](O[C@@H]2OC[C@](O)(CO)[C@H]2O)[C@H]1O[C@@H]1OC[C@H](O)[C@H](O[C@@H]2OC[C@@H](O)[C@H](O)[C@H]2O)[C@H]1O (stereo not given in full) | -6.86% (inactive) | – | –
16 | CC1(CO)CC[C@]2(C(=O)O[C@@H]3O[C@H](CO)[C@@H](O)[C@H](O)[C@H]3O)CC[C@]3(C)C(=CCC4[C@@]5(C)C[C@H](O)[C@H](O[C@@H]6OC[C@@H](O)[C@H](O)[C@H]6O)[C@@](C)(CO)C5CC[C@]43C)C2C1 (stereo not given in full) | – | inactive | –
17 | CCC(CCO[C@@H]1O[C@H](CO[C@H]2OC[C@](O)(CO)[C@H]2O)[C@@H](O)[C@H](O)[C@H]1O)C(C)(C)O (stereo not given in full) | -2.81% (inactive) | – | –
18 | OC[C@H]1O[C@@H](Oc2ccc(O)c3cccc(O)c23)[C@H](O)[C@@H](O)[C@@H]1O | – | inactive | –
19 | CN1C(=O)c2ccccc2-n2c(nc3ccccc3c2=O)/C1=C/c1ccccc1 | – | inactive | –
20 | CNC(=O)[C@H]1O[C@@H](n2cnc3c(NCc4ccc(N)c(I)c4)ncnc32)[C@H](O)[C@@H]1O | -3.43% (inactive) | – | –

Row | SMILES | max response | outcome | Potency
21 | N#CCc1ccc(O)cc1O[C@@H]1O[C@H](CO)[C@@H](O)[C@H](O)[C@H]1O | – | inactive | –
22 | CCOc1c2c(c(OCC)c3ccccc13)C(=O)N(c1ccc(CC(=O)NS(=O)(=O)c3ccccc3)cc1)C2 | -1.51% (inactive) | – | –
23 | C=C1CC23CCC4[C@@](C)(CCC[C@@]4(C)C(=O)O)C2CCC1C3 (stereo not given in full) | -2.77% (inactive) | – | –
24 | O=C(O)C[C@H]1CCC(=O)[C@@H]1C/C=C\CCOC1OC(CO)C(O)C(O)C1O (stereo not given in full) | -7.42% (inactive) | – | –
25 | CCOC(=O)[C@H]1O[C@@H]1C(=O)N[C@@H](CC(C)C)C(=O)NCCC(C)C | – | inactive | –
26 | CC1(C)CC2C(O)C3=C(CC(C)(O)C2C1)C(=O)OC3O (stereo not given) | -0.0685% (inactive) | – | –
27 | CC[C@H](C)[C@@H]1NC(=O)[C@H](Cc2ccc(OC)cc2)NC(=O)CCCSC[C@@H](C(=O)N2CCC[C@H]2C(=O)N[C@@H](CC(C)C)C(=O)NCC(N)=O)NC(=O)[C@H](CC(N)=O)NC(=O)[C@H](CCC(N)=O)NC1=O (Y(Me)IQNCPLG-NH2; linker N-5 via X6) | -0.379% (inactive) | – | –
28 | O=C(/C=C/c1ccc(O)c(O)c1)OCc1ccccc1O[C@@H]1O[C@H](CO)[C@@H](O)[C@H](O)[C@H]1O | -1.33% (inactive) | – | –
29 | COC(=O)C1=C[C@@H](O)[C@@H](O)[C@H](O[C@@H]2O[C@H](COC(=O)/C=C/c3ccccc3)[C@@H](O)[C@H](O)[C@H]2O)C1 | – | inactive | –
30 | CC(C)(O)CNc1nc(Nc2ccnc(C(F)(F)F)c2)nc(-c2cccc(C(F)(F)F)n2)n1 | -2.34% (inactive) and 1.41% (inactive) | – | –
31 | C=C1CC23CC1(O)CCC2C1=CC2OC(=O)C(C)(C2O)C1C3C(=O)O (stereo not given) | -8.2% (inactive) | – | –
32 | CC1(C)CCC2(C(=O)OC3OC(COC4OC(CO)C(O)C(O)C4O)C(O)C(O)C3O)CCC3(C)C(=CCC4C5(C)CCC(O)C(C)(C(=O)O)C5CCC43C)C2C1O (stereo not given) | – | inactive | –
33 | O=C(O)C[C@H](O)C[C@H](O)/C=C/c1c(C2CC2)nc2ccccc2c1-c1ccc(F)cc1 | – | – | 731 nM (active)
34 | CCn1nnnc1NCc1ccc(C(C)C)cc1 | – | inactive | –
35 | CC1(CO)CC2C(O)C(=O)C3(CO)CC3(C)C2C1 (stereo not given) | -4.66% (inactive) | – | –
36 | C=C1CC[C@@H]2[C@](C)(CC[C@H](O)[C@@]2(C)CCC=C(C)C)[C@@H]1Cc1c[nH]c2ccccc12 | -8.3% (inactive) | – | –
37 | C=CC1(C)C=C2C(O)CC3C(C)(C(=O)O)CCCC3(C)C2CC1 (stereo not given) | – | inactive | –
38 | C/C=C/C=C/C(CC(=O)O)Nc1ccc(C=O)cc1 (stereo not given) | – | inactive | –
39 | C=C1C(=O)OC2CC(C)=C(C(C)CCCO[C@@H]3O[C@H](CO)[C@@H](O)[C@H](O)[C@H]3O)C(O)C12 (stereo not given in full) | -0.682% (inactive) | – | –
40 | CC1=CC2(O)/C=C/C(C)(O)CC(O)/C=C/C(=O)OC23C(=O)NC(CC(C)C)C3C1C (stereo not given) | -2.92% (inactive) | – | –
